# Test results as given in PubChem BioAssay AID602397 (The Scripps Research Institute Molecular Screening Center, 2012).
# Some of the results follow. A number with no mark means an inactive call. The rule behind the calls is not given here.
# Test: GFP fluorescence inhibitors and quenchers, late-stage follow-up, artefact control for Rin1-Abl interaction inhibitor project, biochemical, dose response (AID 602397)
# Conditions: GFP fluorescence quenching counterscreen
structure (smiles),measurement,value
CN(Cc1c(F)cccc1Cl)C(=O)CNC(=O)c1ccc2c(c1)OCO2,IC50,> 67.5 µM
